Experimental data taken from PubChem BioAssay (NCATS).
Several values for one entry are separate records, joined by “and”; a condition that tells them apart may be missing. Identical values can stand only once. Results filed as inconclusive are left out. Values without a mark were called inactive. Activity calls are given as the source filed them. The call rests on the fitted dose curve; in most records, active means well fitted activation curve with a large enough effect; inconclusive means small, poorly fitted or top-dose-only effect; inactive means no such curve, though single readings can be large or run the other way. Starred links: 1 amine or outer side, 2 acyl side, 3 side chain; linkers in the order of their positions; H or OH if unused. Positions of bridges follow the written chain, without caps; N, C: chain ends. Non-standard residues stand in square brackets, D forms with d. Residues, ends and D or L forms follow the SMILES beside them. Chains are numbered I, II in the order given. Actinocin(9to1) = Cc1c2oc3c(C)ccc(C(=O)[*:1])c3nc-2c(C(=O)[*:2])c(N)c1=O; NMeV = CN[C@H](C(=O)O)C(C)C; Sar = CNCC(=O)O

Target: Cellular tumor antigen p53 (Homo sapiens) (UniProt P04637)
Sequence (P04637 whole entry, looked up): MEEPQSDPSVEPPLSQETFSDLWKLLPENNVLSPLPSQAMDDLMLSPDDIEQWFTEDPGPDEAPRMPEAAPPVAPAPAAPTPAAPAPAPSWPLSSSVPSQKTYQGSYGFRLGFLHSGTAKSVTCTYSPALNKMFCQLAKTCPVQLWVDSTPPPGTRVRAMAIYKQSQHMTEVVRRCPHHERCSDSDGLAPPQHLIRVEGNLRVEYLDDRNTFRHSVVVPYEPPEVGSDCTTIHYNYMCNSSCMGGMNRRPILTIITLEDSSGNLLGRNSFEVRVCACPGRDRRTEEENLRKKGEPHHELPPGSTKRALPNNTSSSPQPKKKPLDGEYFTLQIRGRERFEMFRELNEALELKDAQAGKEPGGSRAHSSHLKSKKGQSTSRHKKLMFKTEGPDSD
Assay: Primary qHTS for small molecule compounds that upregulate eGFP-tagged delta133p53alpha (in N-terminal) cells. (AID 2060322); further: nearly all actives have a fitted effect of over 75% in size;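 on activation: series mostly up to about 56 µM; 0% = DMSO vehicle and 100% = reference activator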
Conditions: NCI-H358 eGFP-delta133p53alpha fluorescence, 24 h; activation: stronger effect = higher value
How it was run: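 NCI-H358 cells pre-induced 24 h with 10 ng/ml doxycycline for eGFP-delta133p53alpha, plated dox-free and exposed 24 h at 37C to titrated compounds. Fixed, Hoechst-stained; gated GFP peak intensity by laser scanning cytometry, normalized to DMSO (0%) and 57.5 uM 5-azacytidine (100%).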
Potency means the concentration at half of the fitted maximal effect.

In order of falling activation:
1. CC(C(=O)O)c1cccc(Oc2ccccc2)c1 (stereo unspecified)  32.2%
2. CC(=O)Nc1ccc(C(=O)O)cc1  26.6%
3. Cc1ccc(S(=O)(=O)NC(=O)NC2CCCC2)cc1  23.2%
4. C=CC[C@@H]1C=C(C)C[C@H](C)C[C@H](OC)[C@H]2O[C@@](O)(C(=O)C(=O)N3CCCC[C@H]3C(=O)O[C@H](C(C)=C[C@@H]3CC[C@H](O)[C@H](OC)C3)[C@@H](C)[C@@H](O)CC1=O)[C@@H](C)C[C@@H]2OC  23.1%
5. CCCCOc1ccc(OCCCN2CCOCC2)cc1  22.6%
6. CCN(C(=O)CO)[C@H]1CN(C(=Nc2cccc(OC(F)F)c2)NC#N)N=C1c1ccc(Cl)c(Cl)c1  19%
7. Cc1[nH]cnc1-c1ccc(Cl)cc1  15.3%
8. COCCc1ccccn1  15.1%
9. CC1(C)O[C@@H]2C[C@H]3[C@@H]4CCC5=CC(=O)C=C[C@]5(C)[C@@H]4[C@@H](O)C[C@]3(C)[C@]2(C(=O)CO)O1  10.4%
10. CN=C(NC#N)NCCSCc1csc(N=C(N)N)n1  9.6%
11. COc1ccc2c3c1OC1C[C@@H](O)C=C[C@@]31CCN(C)C2 (stereo partly specified)  8.8%
12. C[N+](C)(C)CC(O)CC(=O)[O-] (stereo unspecified)  7.53%
13. CCCCC1=NC2(CCCC2)C(=O)N1Cc1ccc(-c2ccccc2-c2nn[nH]n2)cc1  6.69%
14. CCc1c(C)nc2c(-c3cnn(-c4cc(CO)ccn4)c3)c[nH]n2c1=O  5.67%
15. CC(=O)OCC(=O)[C@@]1(OC(C)=O)[C@@H](C)C[C@H]2[C@@H]3C[C@H](F)C4=CC(=O)C=C[C@]4(C)[C@@]3(F)[C@@H](O)C[C@@]21C  5.08%
16. CC(C)COC(=O)c1ccc(N)cc1  2.82%
17. CCCCCCCCCCC[C@@H](C[C@@H]1OC(=O)[C@H]1CCCCCC)OC(=O)[C@H](CC(C)C)NC=O  2.82%
18. Cc1ccc2c(c1)c1c3n2CCNC3CCC1 (stereo unspecified)  -0.837%
19. O=C(O)c1ccccc1NCCc1ccccc1  -1.69%
20. C=CCNC(N)=S  -2.82%
21. COc1ccc(CCC(C)=O)cc1  -5.86%
22. O=C(O)[C@H](O)c1ccccc1  -6.21%
23. O=C(O)Cc1ccc(-c2ccccc2)cc1  -6.21%
24. CC(C)(Oc1ccc(Cl)cc1)C(=O)OCCCOC(=O)C(C)(C)Oc1ccc(Cl)cc1  -6.69%
25. O=C1CCc2ccccc2O1  -6.7%
26. O=C(CCOCCOCCOCCOCCC(=O)Nc1c(I)cc(I)c(C(=O)O)c1I)Nc1c(I)cc(I)c(C(=O)O)c1I  -9.21%
27. CC(=O)N[C@H]1[C@@H]([C@H](O)[C@H](O)CO)OC(C(=O)O)=C[C@@H]1N=C(N)N  -10.7%
28. C[C@]12CC[C@H](O)CC1=CC[C@@H]1[C@H]2CC[C@]2(C)C(c3cccnc3)=CC[C@H]12  -11.6%
29. COc1cc(C=CC(=O)O)ccc1O  -12.5%
30. O=C(OCC(O)CO)c1ccccc1Nc1ccnc2c(C(F)(F)F)cccc12 (stereo unspecified)  -13.4%
31. O=C(O)c1ccc(OCCN2CCCCC2)cc1  -14.1%
32. O=C(OCc1ccccc1)c1ccc(O)cc1  -15.3%
33. COc1ccc2cc(CCC(C)=O)ccc2c1  -16.4%

For `CCC(C=C[C@@H]1OC(=O)C=C[C@H]1C)=C[C@H](C)CC=CC(C)=C[C@@H](C)C(=O)[C@@H](C)[C@H](O)[C@@H](C)CC(C)=CC(=O)O`, the Potency was 287 nM (active).
In the case of `Cc1c2oc3c(C)ccc(C(=O)N[C@@H]4C(=O)N[C@H](C(C)C)C(=O)N5CCC[C@H]5C(=O)N(C)CC(=O)N(C)[C@@H](C(C)C)C(=O)O[C@@H]4C)c3nc-2c(C(=O)N[C@@H]2C(=O)N[C@H](C(C)C)C(=O)N3CCC[C@H]3C(=O)N(C)CC(=O)N(C)[C@@H](C(C)C)C(=O)O[C@@H]2C)c(N)c1=O` (I: T[dV]P[Sar][NMeV] / II: T[dV]P[Sar][NMeV]; ester I:1-I:C, II:1-II:C; linker I:N-II:N via Actinocin(9to1)), the Potency is reported as 11 nM (active).

For `CNS(=O)(=O)Cc1ccc2[nH]cc(CCN(C)C)c2c1`, the activation was -6.69% and -7.27%.
